About 8,600 (12%) of roughly 69,000 compounds showed an effect of 50% or more. The sample as a whole holds a higher share of strong results than the screen did.
The compounds below were run on Plasmodium berghei (assay: Screen against P. berghei liver stage (PbLuc), transformed with Luciferase, at 10uM). Conditions: tested at 10 uM.
Type: functional, HepG2

SMILES	INHIBITION
CC(NC(=O)c1cccs1)C(=O)NS(=O)(=O)c1cccc(C#N)c1 (centres undefined)	49.9%
O=C1NC2(CCN(C(=O)N3CCOCC3)CC2)CC1c1cccnc1 (centres undefined)	9.34%
COc1ccc(COCC(O)CNC(=O)Cc2ccc(C)cc2)cc1 (centres undefined)	11.2%
CCn1cc(S(=O)(=O)NC(=O)CCc2c[nH]c3ccccc23)cn1	61.5%
O=C(c1sccc1C1CC1)N1CCN(c2cnccn2)CC1	44%
CN(CCOc1cccc(F)c1)CC(=O)Nc1ccncc1	21.55%
CC(C)[C@H]1CN(c2cnccn2)C[C@@H]1NC(=O)C1(C#N)CCOCC1	49.5%
Cc1cnn(C2CN(CC(=O)NCCc3cccs3)C2)c1	45.7%
CC(C)c1nsc(N2CCS(=O)(=O)CC2)n1	-16.3%
CC(C)O[C@H]1CN(Cc2cnc3c(-c4ccccc4)cnn3c2)C[C@@H]1O	8.74%
CNC(=O)c1cccnc1N1CCN(C/C=C/c2ccccc2)CC1	25.1%
O=C(NC1CCN(C2CC2)C1)c1cn(-c2ccc(F)cc2)nn1 (centres undefined)	14.3%
CN1CCCCC[C@@H]2[C@@H]1[C@H](c1ccccc1)CN2C(=O)c1ccccn1	-37%
O=S(=O)(c1cccs1)N1CCCn2cnc(CN3CCCC3)c2C1	-11.9%
Cn1ccc(C(=O)NCc2cccc(N3CCCCC3=O)c2)cc1=O	45.9%
CCN1CCC(CC(=O)NCc2nc(C)cc(C)n2)CC1	69.9%
COc1cccnc1NC(=O)COc1c(C)cccc1C	36.5%
CNC(=O)c1cccc(CNC(C)c2cc(C)ccc2OC(F)F)c1 (centres undefined)	51.5%
Cc1cnn(CC2CN(Cc3nc4ccccc4nc3C)CCO2)c1 (centres undefined)	58%
CC(C)C(=O)N1CCN(c2ncnc3cc4c(cc23)OCCO4)CC1	2.69%
CCOCC1CN(S(=O)(=O)N(C)C)Cc2cnn(CC3CC3)c21 (centres undefined)	-57.7%
CCc1ncc(CN2CCN(c3cc(NC4CC4)nc(N)n3)CC2)cn1	-55%
Cc1nnc(CN2CCCC2c2ccc(Cl)c(Cl)c2)o1 (centres undefined)	21.5%

SMILES	INHIBITION
Cc1nc(CCNC(=O)CC2CCN(C(C)C)CC2)sc1Cl	60.9%
CCN(Cc1cccc2c1OCO2)C(=O)NCc1ccccn1	-27.8%
O=C(CNc1cc(-n2cnnn2)ccc1F)NCc1ccccc1	53.4%
Cc1nn(CC(C)C)c(N(C)C)c1CNCCC(=O)NC(C)C	13%
CNC(=O)C1(c2cnccn2)CCCN1C(=O)c1ncccc1C (centres undefined)	19.6%
Cc1nc(C2CCCN(C(=O)CO)C2)cc(N2CCOCC2)n1 (centres undefined)	-1.53%
CCc1ccc(-c2c(C)c(-c3cnn(C)c3)nc(N)c2C#N)o1	-7.7%
CCn1nc(C)cc1C(=O)N1CCC(Nc2ccc(C)nn2)CC1	57.7%
O=C(c1ccncc1)N1CCOC2(CCCN(c3nncs3)C2)C1 (centres undefined)	58.4%
CC(C)c1nc(CN2CCCN(c3nccs3)CC2)no1	25.4%
Cc1cc(C(=O)NS(C)(=O)=O)c(C)n1-c1ccccc1	37.9%
Cn1nc2c(cc1=O)CN(CC(=O)Nc1nccs1)CC2	13.3%
O=C1NC(c2cnc(C3CCC3)s2)Nc2ccccc21 (centres undefined)	-90.1%
CC(C)OCCCNC(=O)CS(=O)(=O)Cc1ccc(C(C)C)cc1	7.67%
NC(=O)C1CCN(C(=O)c2cc(S(=O)(=O)N3CCCCC3)cs2)CC1	56.3%
O=C(CN1CCOCC1)N1CCC2(CCCN(C3CCOCC3)C2=O)C1 (centres undefined)	-9.02%
COc1cccc(C(=O)N2CCCCC2c2nccs2)c1OC (centres undefined)	-7.35%
Cc1[nH]c(=O)[nH]c(=O)c1CC(=O)N1CCCN(CC2CC2)C(C(C)C)C1 (centres undefined)	-69.3%
CN1CC(=O)N(c2cccc(F)c2)CC12CCN(Cc1ccncc1)C2 (centres undefined)	-17.1%
O=C(NCc1ccccn1)[C@H]1COC[C@H]2CN(c3ncccn3)C[C@H]21	41%
CC(C)[C@H]1CN(c2ccncc2)C[C@@H]1NC(=O)C1(C#N)CCOCC1	10.9%
CSc1ncc(Cl)c(C(=O)NC(Cc2ccccc2)C(=O)O)n1 (centres undefined)	36.7%
COC(=O)c1cccc(C(=O)NCc2ccc3c(c2)CCCN3C)c1	34.7%

SMILES	INHIBITION
O[C@@H]1CC(CNCc2ccc(Cl)cc2)(COc2cccnc2)C[C@@H]1O (some centres undefined)	-26.2%
O=C(CCc1nccs1)N1CCCC(n2cccn2)C1 (centres undefined)	38.5%
CCc1nc(CNCC2CCCN2c2cccnn2)no1 (centres undefined)	23.4%
CCOc1ccc(-n2nnc(C(=O)O)c2-c2ccccn2)cc1	-31.6%
Cc1cnccc1-c1cnn(CCNC(=O)c2cccnc2)c1C1CC1	16.5%
CC(=O)N1N=C(c2ccco2)OC1C(=O)NCCc1ccc(F)cc1 (centres undefined)	-50.8%
Cc1cc(C)cc(C(C)NC(=O)c2ccc(CS(C)(=O)=O)o2)c1 (centres undefined)	54.3%
NC(=O)c1ccc(NC2CCOC3(CCCC3)C2)nn1 (centres undefined)	7.18%
CC(C)(NCCCOc1ccc(C#N)cc1)c1nccs1	53.8%
CN(C)C(=O)c1ccc(C(C(=O)O)N(C)Cc2ccccc2Cl)cc1 (centres undefined)	44.3%
CCn1ccnc1-c1nccn1-c1ccccc1CN1CCOCC1	58.3%
CCc1c(C)nc2n(c1=O)CC(C(=O)Nc1ncccc1C)CS2 (centres undefined)	-0.621%
CSCC[C@@H]1CN2CCC[C@H]2CN1Cc1coc2ccc(Cl)cc2c1=O	7.11%
Cc1cc(C(=O)NCCCn2nccc2C2CC2)c(=O)[nH]c1C	53.3%
CNC(=O)Cc1n[nH]c(-c2cncc(Br)c2)n1	-6.61%
O=C(c1cccn1Cc1cccs1)N1CCC(C(=O)N2CCCC2)CC1	11.6%
CS(=O)(=O)N1CCc2ccc(=O)n(CCN3CCCC3)c2CC1	46.4%
Cc1cnc2[nH]c(C(F)(F)F)c(CN3CCSCC3)c2c1	21.1%
Cc1cccc(CN2C(=O)CCC23CCN(Cc2nccn2C)CC3)n1	37.2%
Nc1nccc(C2CCCN(CC3CC3)C2)n1 (centres undefined)	23%
O=C1COC2(CCN(Cc3cccs3)CC2)CN1c1cncnc1	67%
CN1CCC(NC(=O)Nc2ccc(Cl)c(F)c2)C1=O (centres undefined)	-6.39%
O=C(NCCCn1nc2ccccn2c1=O)NCc1ccccc1	-9.76%

From ChEMBL document CHEMBL4513216, “Probing the Open Global Health Chemical Diversity Library for Multistage-Active Starting Points for Next-Generation Antimalarials” (ACS Infect Dis, 2020)
